Screens deposited in PubChem by National Center for Advancing Translational Sciences (NCATS).
Compounds with a hit are over-represented: about 3.2% of the library has one in this group of screens.
ALOX12 inhib = 12-hLO (ALOX12) enzyme inhibition; purified 12-hLO, xylenol orange hydroperoxide absorbance; AID 1452; Potency, µM (doses to about 57.1 µM), inactives show at the highest dose activity change, negative = inhibition, most hits filed as inhibitors; 150,000 tested, 0.12% active; further: potency means the concentration at half of the fitted maximal effect; nearly all actives have a fitted effect of over 55% in size
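Purified human 12hLO (150 nM), preincubated 15 min with compound, then 40 uM arachidonic acid for 30 min, room temperature, Hepes pH 7.0 with 0.01% Triton X-100. Hydroperoxide detected by ferrous iron/xylenol orange; 573/405 nm absorbance ratio gives reaction progress.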
ALOX15B inhib = 15-hLO-2 (ALOX15B) enzyme inhibition | Potency, µM (doses to about 57.1 µM), for inactives: at the top dose activity change, negative = inhibition, hits mostly inhibitors | 110,000 tested, 0.56% active | purified 15hLO-2, xylenol orange hydroperoxide absorbance | AID 881; further: potency means the concentration at half of the fitted maximal effect; nearly all actives have a fitted effect of over 60% in size
Target sequence (O15296 whole entry, looked up): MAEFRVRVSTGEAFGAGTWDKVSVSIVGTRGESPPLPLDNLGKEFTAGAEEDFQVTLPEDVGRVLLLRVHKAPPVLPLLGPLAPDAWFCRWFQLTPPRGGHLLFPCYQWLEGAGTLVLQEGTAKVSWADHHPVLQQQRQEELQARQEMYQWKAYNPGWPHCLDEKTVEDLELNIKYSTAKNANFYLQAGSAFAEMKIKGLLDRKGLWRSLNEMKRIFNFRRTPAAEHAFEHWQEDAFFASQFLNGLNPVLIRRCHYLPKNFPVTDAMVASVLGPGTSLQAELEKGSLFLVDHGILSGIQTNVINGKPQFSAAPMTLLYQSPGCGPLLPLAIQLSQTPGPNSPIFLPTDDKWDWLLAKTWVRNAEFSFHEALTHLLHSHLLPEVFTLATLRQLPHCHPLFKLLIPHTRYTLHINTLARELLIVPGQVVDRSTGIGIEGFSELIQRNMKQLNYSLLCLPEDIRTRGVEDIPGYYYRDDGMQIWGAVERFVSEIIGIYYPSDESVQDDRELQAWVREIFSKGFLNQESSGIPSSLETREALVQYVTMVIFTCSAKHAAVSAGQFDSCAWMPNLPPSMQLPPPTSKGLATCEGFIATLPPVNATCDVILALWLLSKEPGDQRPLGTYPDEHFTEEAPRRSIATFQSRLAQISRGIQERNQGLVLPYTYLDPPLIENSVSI
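Enzyme 50 nM, AA 45 uM, 25 mM Hepes pH 7.5 + 0.01% Triton X-100; cpd preinc 15 min RT, rxn 90 min RT; stop/detect with 200 uM XO + 300 uM Fe(II) in 50 mM H2SO4, 30 min; A573/A405.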
PNC assembly inh = inhibitors of perinucleolar compartment assembly. 140,000 tested, 3.1% active. activity change (PNC), negative = inhibition, % at 10 µM. AID 2417. PC3M PTB-GFP, PNC prevalence imaging, 16 h; active compounds read low;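 active means readout at or below -70, meaning at least 70% loss of cells showing the perinucleolar compartment, a nuclear body marking cancer cells; inconclusive means readout between -30 and a set limit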;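 further: plate controls were DMSO wells for no effect and camptothecin positive control wells for full effect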
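Compounds are pinned in duplicate onto adhered PC3M cells stably expressing GFP-tagged PTB and incubated 16 h at 37 C. Cells are then fixed, nuclei stained with Hoechst, and PNC-positive cells counted.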
* = called active by the depositor; u = inconclusive; x = not tested or not shown; ! = a repeat was not active; [ ] = remark or other dose. Unless noted, the call rests on the fitted dose curve; in most records, active means well fitted curve in the direction sought with a large enough effect; inconclusive means small, poorly fitted or top-dose-only effect, or another doubt; inactive means no such curve, though single readings can be large; an effect the other way counts as inactive or inconclusive. Unless noted, on the % scale 0 is the no-effect control and ±100 the full control effect.

SMILES	ALOX12 inhib	ALOX15B inhib	PNC assembly inh
CC(=O)Nc1cccc(NC(C)=O)n1	2%	x	-119*
CCCCCCCC1=Cc2ccccc2C(CC(C)=O)N1C(=O)OC (stereo unspecified)	-3%[11.4 µM]	x	x
COc1ccc(-n2nc(C(=O)Nc3nc4ccc(OC)cc4s3)c3ccccc3c2=O)cc1	2%	x	-10
Cc1cc(=O)[nH]c(SCCCOc2ccc(F)cc2)n1	4%	-1%	24
OC(CNCC(c1ccco1)N1CCCCC1)c1ccccc1 (stereo unspecified)	-6%	21%	-127*
O=C(CCCc1ccccc1)N1CCc2ccccc21	-1%	-8%	4
CCOC(=O)c1nn(-c2ccc(Cl)cc2)c2nnc(Cc3ccc(C)cc3)c(=O)n12	2%	x	-109*
CC1=CC(=O)C=CC1(C)C(Cl)Cl (stereo unspecified)	11%	0%	91
COC(=O)c1c(NC(=O)C2CC2)sc2c1CCCC2	-2%	-3%	u
CCC(=O)c1ccc(OCC(=O)Nc2nn3cnnc3s2)cc1	-4%	3%	-18
Nc1ncnc2c1nc(Br)n2[C@@H]1O[C@H]2COP(=O)(O)O[C@@H]2[C@H]1O	5%	-3%	x
Cc1cccc(OCCCC(=O)NC(C)c2ccccc2)c1 (stereo unspecified)	-7%	4%	-5
O=C(COC(=O)C1CCN(S(=O)(=O)c2cccc3cccnc23)CC1)c1ccccc1	-1%	x	u
CC(C)N(Cc1nc(-c2ccccc2)no1)C(=O)Cc1ccccc1	0%	4%	u
CN(C)Cc1ccccc1-c1nccc(NC2CC2)n1	2%	6%	x
CN(C)CC(C)(C)CNC(=O)c1ccc(-n2c(=O)c(=O)[nH]c3ccccc32)cc1	-4%	x	x
O=C1Cn2c(nc3ccccc32)N1c1ccccc1F	2%	-2%	-102*
Cc1sc2nc(SCC(=O)NCc3ccco3)n(-c3ccccc3)c(=O)c2c1C	1%	-6%	-84*
Cn1nnnc1SCC(=O)Nc1ccc(Br)cc1Cl	-2%	x	-100*
CCOC(=O)c1c(C)[nH]c(C(=O)OCC(=O)Nc2cc(C)ccc2OC)c1C	1%	-5%	-14
Cc1ccc(Nc2c(-c3ccc(N4CCOCC4)cc3)nc3ncccn23)cc1C	-1%	x	-102*
COC(=O)C(C(C)=O)C1c2ccccc2C=C(C)N1C(=O)OC (stereo unspecified)	4%[11.4 µM]	x	x
Cc1cccc(COCC(Cc2ccccc2)N2CCN(C(=O)c3ccc(C(F)(F)F)cc3)CCC2=O)c1 (stereo unspecified)	-4%	x	-80*
Nc1cc(S(=O)(=O)C(F)(F)F)ccc1C(=O)O	-4%	0%	-127*
N#C/C(=C/c1ccc(OCc2ccccc2)cc1)C(=O)NC1CCCCC1	0%	5%[11.4 µM]	u
SMILES	ALOX12 inhib	ALOX15B inhib	PNC assembly inh
CCOC(=O)c1nnn(-c2nonc2NC(C)=O)c1C	3%	10%	u
Oc1cc(O)c2c(c1)O[C@H](c1ccc(O)c(O)c1)[C@@H](O)[C@@H]2c1c(O)cc(O)c2c1O[C@@H](c1ccc(O)c(O)c1)[C@H](O)C2	-14%[11.4 µM]	-18%[11.4 µM]	x
CC(=O)Nc1cccc(Oc2ncnc3scc(-c4ccc(C(C)C)cc4)c23)c1	-5%	x	u
CCN(CC)c1ccc2cc(C=O)c(=O)oc2c1	-19%	-17%	-5
CCc1ccccc1N(C1=NCCCS1)S(=O)(=O)c1ccc(C(C)(C)C)cc1	4%	x	u
Cc1ccc(NC(=O)CSc2nnc(CNC(=O)c3c(F)cccc3Cl)o2)cc1	-9%	-9%	-91*
O=C(O)c1ccc(CNc2ccccc2C(=O)O)cc1	5%	1%	-131*
Cn1nnnc1SCC(=O)Nc1ccccc1Cl	-5%	8%	34
CC[N+](CC)(CC)CC[C@](O)(c1ccccc1)C1CCCCC1	3%[25.6 µM]	0%[25.6 µM]	x
CCN(CC)C(=O)c1ccc2c(c1[N+](=O)[O-])C(=O)c1ccccc1C2=O	-1%	x	-82*
O=C(OCCN1CCOCC1)c1ccc(OCCN2CCOCC2)cc1	4%	0%	-85*
COCCn1c(=O)c(-c2ccc(F)cc2)nc2cnc(Oc3ccccc3)nc21	x	-5%	x
N/C(=N\OC(=O)COc1ccc(Br)cc1)c1ccncc1	-3%	x	-102*
COc1cc(OC)cc(C(=O)Nc2c(F)cccc2F)c1	-5%	x	-119*
CC1=C(C(=O)Nc2ccc([N+](=O)[O-])cc2)C(c2cccc(C(F)(F)F)c2)NC(=S)N1c1ccccc1 (stereo unspecified)	22µM*	u	30
Cc1cc(C)c(NC(=O)NC2CCCCC2)c(C)c1	3%	x	-113*
COc1ccc(C(=O)Nn2cc3c(c2-c2ccccc2)c(=O)n(C)c(=O)n3C)cc1	-10%	-10%	5
CCN(c1ccccc1)S(=O)(=O)c1ccc(NC(=S)NC(=O)c2cccs2)cc1	25µM*	u	4
Fc1cc(Br)ccc1NC(=S)NCCc1ccccc1	u	u	41
CN(C(=O)COC(=O)c1ccc(NS(=O)(=O)c2cccs2)cc1)C1CCCCC1	2%	x	-26
Cc1cnc(CNc2nc(-c3cccc(NS(C)(=O)=O)c3)nc3ccccc23)cn1	x	-14%	x
Cc1ccccc1OCC(=O)N/N=C/c1ccc2c(c1)OCCO2	-1%	x	u
C/C(=N\NC(=S)Nc1c(C)cccc1C)c1ccc(OC(F)F)cc1	-28%	x	2
CCN(C(=O)CCC(=O)N(CC)c1ccccc1)c1ccccc1	8%	x	20
CCOc1cc(/C=N/NC(=O)c2cc(-c3cccc(OC)c3)n[nH]2)ccc1O	-8%	x	x
SMILES	ALOX12 inhib	ALOX15B inhib	PNC assembly inh
CCC1(C)N([O-])C(C)=C(c2ccccc2)[N+]1=O (stereo unspecified)	2%	8%	-88*
NC(=O)c1ccccc1NC(=S)NC(=O)CCc1ccccc1	-2%	x	-108*
COc1ccc(NC(=O)c2cc(-c3ccc(OC)c(OC)c3)on2)cc1OC	6%	-1%	35
Cn1c(=O)c2c(ncn2CN2CCN(Cn3cnc4c3c(=O)n(C)c(=O)n4C)CC2)n(C)c1=O	3%[11.4 µM]	-6%[11.4 µM]	x
CCOC(=O)N1CCN(C(=O)c2ccc(-n3c(C)ccc3C)cc2)CC1	2%	x	-15
CN(C)c1ccc(-c2nc(N(C)Cc3ccco3)c3ccccc3n2)cc1	-11%	34%	x
COCCn1c(=O)c(-c2ccc(OC)cc2)nc2cnc(N3CCOCC3)nc21	x	-7%	x
Cc1nnc(SCC(=O)N2CCOCC2)s1	1%	-3%	u
O=C(NCCN1CCOCC1)c1ccc(Cc2nc3ccccc3[nH]2)cc1	-1%	x	x
COc1ccc(CNC(=O)[C@H]2C[C@@H]2[C@H](NP(=O)(c2ccccc2)c2ccccc2)c2ccccc2)cc1OC	-5%	18%	x
CCN(CC)c1ccc(N=Cc2ccc([N+](=O)[O-])o2)cc1	-13%	x	u
CCCCS(=O)(=O)N1CCc2nc(-c3ccccc3)c3c(c2C1)CO[C@@H](C)C3	1%[11.4 µM]	x	x
N#CC1=C(N)Oc2cc(O)ccc2C1c1cccs1 (stereo unspecified)	-6%	-4%	-106*
CCOc1ccc(C(=O)NC(=S)NC2CCCC2)cc1[N+](=O)[O-]	28µM*	x	u
CCSC1=C(C#N)C(c2ccc(C)s2)CC(=O)N1 (stereo unspecified)	-6%	-6%	-17
O=C(Nc1ccc(SC(F)F)cc1)C12CCC(CC1)C2	-2%	x	-113*
